# Reference: PubChem BioAssay (EPA / NIEHS)
# The source made the active and inactive calls. Rule for the calls: active = hit-call score of the fitted dose curve at least 0.9, where 1 is the maximum; inactive = score below 0.9.
# What was measured:
# [1] = read-out: Monokine induced gamma interferon (MIG), CXCL9 (gene 4283); assay: BSK_3C_MIG: BioMAP Diversity Plus: 3C Assay for Monokine induced gamma interferon (MIG) Biomarker Activity (AID 2283021); conditions: primary human endothelial cells (HUVEC); actives raise or lower the signal
# Outline: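 Primary human umbilical vein endothelial cells in the 3C system were exposed to chemical for 24 h, after which MIG was quantified by ELISA. Activity was fitted bidirectionally against DMSO as negative control and baseline.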
# [2] = read-out: Matrix Metallopeptidase 1 (MMP1), MMP1 (gene 4312); assay: BSK_BE3C_MMP1: BioMAP Diversity Plus: BE3C Assay for Matrix Metallopeptidase 1 (MMP1) Biomarker Activity (AID 2283024); conditions: primary human bronchial epithelial cells; actives raise or lower the signal
# Outline: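 Primary human bronchial epithelial cells were dosed with test chemicals, and MMP1 levels were measured by ELISA 24 h later. Data were fitted bidirectionally against DMSO as the negative control and activity baseline.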
# [3] = BSK_3C_Vis: BioMAP Diversity Plus: 3C Assay for Morphology Visualization (AID 2283025); conditions: primary human endothelial cells (HUVEC);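 note: fitted both ways so gain or loss versus DMSO counts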
# Outline: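 Human umbilical vein endothelial cells in the 3C system were imaged by light microscopy 24 h after chemical dosing to record cell morphology. Activity was fitted bidirectionally against DMSO as negative control and baseline; the endpoint serves as a background control.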
# [4] = read-out: Pselectin, SELP (gene 6403); assay: BSK_4H_Pselectin: BioMAP Diversity Plus: 4H Assay for Pselectin Biomarker Activity (AID 2283026); conditions: primary human endothelial cells (HUVEC); actives raise or lower the signal
# Outline: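 Primary human umbilical vein endothelial cells were exposed to test chemical for 24 h, then cell-surface P-selectin was quantified by ELISA. Activity was fitted bidirectionally against DMSO as negative control and baseline.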
# [5] = BSK_4H_SRB: Viability Assessment in the BioMAP Diversity Plus: 4H Assay (AID 2283027); conditions: primary human endothelial cells (HUVEC);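 note: cells exposed to compound for 24 h before staining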;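 for AC50: curves fitted both ways versus DMSO so AC50 may be loss or gain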
# Outline: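 Human umbilical vein endothelial cells, 24 h after chemical dosing; total protein measured by 0.1% sulforhodamine B staining after 10% TCA fixation, read at 560 nm. Bidirectional fitting against DMSO.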
# [6] = BSK_BE3C_SRB: Viability Assessment in the BioMAP Diversity Plus: BE3C Assay (AID 2283028); conditions: primary human bronchial epithelial cells
# Outline: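 Cells (human bronchial epithelial, primary) are treated with chemicals, and after 24 h the parallel cultures are fixed in 10% TCA. These are then stained with 0.1% SRB and read at 560 nm. Gain or loss of signal is fitted relative to DMSO.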
# [7] = read-out: Urokinase-type plasminogen activator receptor (uPAR), PLAUR (gene 5329); assay: BSK_4H_uPAR: BioMAP Diversity Plus: 4H Assay for Urokinase-type plasminogen activator receptor (uPAR) Biomarker Activity (AID 2283030); conditions: primary human endothelial cells (HUVEC); actives raise or lower the signal
# Outline: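 Cell-surface uPAR ELISA signal, measured 24 h after dosing human umbilical vein endothelial cells, was analyzed with bidirectional fitting relative to DMSO. Parallel SRB staining of total protein tracked overt cytotoxicity.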
# [8] = read-out: Vascular endothelial growth factor receptor 2 (Homo sapiens) (UniProt P35968); assay: BSK_4H_VEGFRII: BioMAP Diversity Plus: 4H Assay for Vascular endothelial growth factor receptor 2 (VEGFR2) Biomarker Activity (AID 2283031); conditions: primary human endothelial cells (HUVEC); actives raise or lower the signal
# Outline: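 ELISA read-out of VEGFRII in primary human umbilical vein endothelium, taken 24 h after chemical treatment. Responses are expressed relative to DMSO, with bidirectional fitting.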
# [9] = read-out: Human Leukocyte Antigen - DR isotype (HLADR), HLA-DRA (gene 3122); assay: BSK_BE3C_HLADR: BioMAP Diversity Plus: BE3C Assay for Human Leukocyte Antigen - DR isotype (HLADR) Biomarker Activity (AID 2283032); conditions: primary human bronchial epithelial cells; actives raise or lower the signal
# Outline: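 Human primary bronchial epithelial cells in the BE3C system were exposed to chemicals for 24 h, after which HLA-DR levels were quantified by ELISA. Activity was fitted bidirectionally, gain or loss of signal, against DMSO as negative control and baseline.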
# [10] = read-out: Vascular cell adhesion molecule 1 (VCAM1), VCAM1 (gene 7412); assay: BSK_4H_VCAM1: BioMAP Diversity Plus: 4H Assay for Vascular cell adhesion molecule 1 (VCAM1) Biomarker Activity (AID 2283033); conditions: primary human endothelial cells (HUVEC); actives raise or lower the signal;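 note: cell-surface VCAM-1 protein measured by ELISA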
# Outline: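 Primary human umbilical vein endothelial cells were exposed to chemicals for 24 h, after which VCAM-1 was quantified by ELISA. Responses were fitted bidirectionally against DMSO as negative control and activity baseline.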
# [11] = read-out: Interferon-gamma inducible Protein 10 (IP10), CXCL10 (gene 3627); assay: BSK_BE3C_IP10: BioMAP Diversity Plus: BE3C Assay for Interferon-gamma inducible Protein 10 (IP10) Biomarker Activity (AID 2283034); conditions: primary human bronchial epithelial cells; actives raise or lower the signal
# Outline: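 Human primary bronchial epithelial cells were exposed to chemicals for 24 hours, after which IP-10 levels were measured by ELISA. Data were fitted bidirectionally against DMSO, which served as the negative control and activity baseline.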
# [12] = read-out: Monokine induced gamma interferon (MIG), CXCL9 (gene 4283); assay: BSK_BE3C_MIG: BioMAP Diversity Plus: BE3C Assay for Monokine induced gamma interferon (MIG) Biomarker Activity (AID 2283035); conditions: primary human bronchial epithelial cells; actives raise or lower the signal;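 note: MIG protein measured by ELISA in BE3C cultures after 24 h of dosing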
# Outline: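 Primary human bronchial epithelial cells treated for 24 h; MIG levels measured by ELISA, fitted bidirectionally versus DMSO. Parallel SRB total-protein staining assessed cytotoxicity.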
# [13] = read-out: Transforming growth factor beta 1 (TGFb1), TGFB1 (gene 7040); assay: BSK_BE3C_TGFb1: BioMAP Diversity Plus: BE3C Assay for Transforming growth factor beta 1 (TGFb1) Biomarker Activity (AID 2283036); conditions: primary human bronchial epithelial cells; actives raise or lower the signal
# Outline: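 Human primary bronchial epithelial cells (BE3C system) were dosed with chemical and TGF-b1 levels measured by ELISA at 24 h. Activity was fitted bidirectionally relative to DMSO negative control as baseline.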
# [14] = read-out: Plasminogen activator inhibitor-1 (PAI1), SERPINE1 (gene 5054); assay: BSK_BE3C_PAI1: BioMAP Diversity Plus: BE3C Assay for Plasminogen activator inhibitor-1 (PAI1) Biomarker Activity (AID 2283037); conditions: primary human bronchial epithelial cells; actives raise or lower the signal
# Outline: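 Human primary bronchial epithelial cells were exposed to chemical for 24 h, then PAI-1 was quantified by ELISA. Activity was fitted bidirectionally relative to the DMSO negative control baseline.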
# [15] = read-out: urokinase plasminogen activator (uPA), PLAU (gene 5328); assay: BSK_BE3C_uPA: BioMAP Diversity Plus: BE3C Assay for urokinase plasminogen activator (uPA) Biomarker Activity (AID 2283038); conditions: primary human bronchial epithelial cells; actives raise or lower the signal;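 note: uPA protein level quantified by ELISA in cell cultures; uPA read one day after compound addition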
# Outline: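 Bronchial epithelial cells (human, primary); chemical 24 h; uPA by ELISA; bidirectional fit vs DMSO. SRB (0.1%, after 10% TCA fixation, 560 nm) in parallel cultures for cytotoxicity.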
# [16] = read-out: Urokinase-type plasminogen activator receptor (uPAR), PLAUR (gene 5329); assay: BSK_BE3C_uPAR: BioMAP Diversity Plus: BE3C Assay for Urokinase-type plasminogen activator receptor (uPAR) Biomarker Activity (AID 2283039); conditions: primary human bronchial epithelial cells; actives raise or lower the signal;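 note: cells exposed to compound for one day before measurement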
# Outline: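 Primary human bronchial epithelial cells were dosed with chemical and harvested 24 h later; uPAR was quantified by ELISA. Activity was fitted bidirectionally against DMSO as negative control and baseline.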
# [17] = read-out: Interleukin-6 (IL6), IL6 (gene 3569); assay: BSK_CASM3C_IL6: BioMAP Diversity Plus: CASM3C Assay for Interleukin-6 (IL6) Biomarker Activity for (AID 2283040); conditions: primary human coronary artery smooth muscle cells; actives raise or lower the signal
# [18] = read-out: Thrombomodulin, THBD (gene 7056); assay: BSK_3C_Thrombomodulin: BioMAP Diversity Plus: 3C Assay for Thrombomodulin Biomarker Activity (AID 2283029); conditions: primary human endothelial cells (HUVEC); actives raise or lower the signal
# Outline: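 Primary human umbilical vein endothelial cells (3C system) were exposed to chemical for 24 h, then thrombomodulin levels were measured by ELISA. Activity was fitted bidirectionally against the DMSO negative control as baseline.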
# [19] = BSK_3C_SRB: Viability Assessment in the BioMAP Diversity Plus: 3C Assay (AID 2283023); conditions: primary human endothelial cells (HUVEC);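 note: fitted both ways against DMSO so a hit may be signal rise or drop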
# Outline: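 Absorbance at 560 nm of sulforhodamine B-stained (0.1%) total protein served as a cytotoxicity readout in human umbilical vein endothelial cells, 24 h after chemical treatment. Signal was fitted bidirectionally relative to DMSO.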
compound,measurement,setting,value
O=C1c2c(O)cccc2Cc2cccc(O)c21,outcome,[1],inactive
same,AC50,[2],4.63 µM (active)
same,AC50,[3],39 µM (active)
same,outcome,[4],inactive
same,AC50,[5],20 µM (active)
same,outcome,[6],inactive
same,outcome,[7],inactive
same,outcome,[8],inactive
same,outcome,[9],inactive
same,outcome,[10],inactive
same,outcome,[11],inactive
same,outcome,[12],inactive
same,outcome,[13],inactive
same,outcome,[14],inactive
same,outcome,[15],inactive
same,outcome,[16],inactive
same,outcome,[17],inactive
O=C(O)c1cccnc1,outcome,[1],inactive
same,outcome,[2],inactive
same,outcome,[3],inactive
same,outcome,[4],inactive
same,outcome,[5],inactive
same,outcome,[6],inactive
same,outcome,[7],inactive
same,outcome,[8],inactive
same,outcome,[9],inactive
same,outcome,[10],inactive
same,outcome,[11],inactive
same,outcome,[12],inactive
same,outcome,[13],inactive
same,outcome,[15],inactive
same,outcome,[16],inactive
same,outcome,[17],inactive
C/C=C/C=C/C(=O)O,outcome,[1],inactive
same,outcome,[2],inactive
same,outcome,[3],inactive
same,outcome,[4],inactive
same,outcome,[5],inactive
same,outcome,[6],inactive
same,outcome,[7],inactive
same,outcome,[9],inactive
same,outcome,[10],inactive
same,outcome,[11],inactive
same,outcome,[12],inactive
same,outcome,[13],inactive
same,outcome,[15],inactive
same,outcome,[16],inactive
same,outcome,[17],inactive
Cc1cc(Cc2ccc(N)c(C)c2)ccc1N,outcome,[1],inactive
same,outcome,[2],inactive
same,outcome,[3],inactive
same,outcome,[4],inactive
same,outcome,[5],inactive
same,outcome,[6],inactive
same,outcome,[7],inactive
same,outcome,[8],inactive
same,outcome,[9],inactive
same,outcome,[10],inactive
same,outcome,[11],inactive
same,outcome,[12],inactive
same,outcome,[13],inactive
same,outcome,[15],inactive
same,outcome,[16],inactive
same,outcome,[17],inactive
CO[C@@H]1COCC[C@@H]1N[C@@H]1CC[C@@](C(=O)N2CCc3ncc(C(F)(F)F)cc3C2)(C(C)C)C1,outcome,[1],inactive
same,outcome,[2],inactive
same,outcome,[3],inactive
same,outcome,[4],inactive
same,outcome,[5],inactive
same,outcome,[6],inactive
same,outcome,[18],inactive
same,outcome,[7],inactive
same,outcome,[8],inactive
same,outcome,[9],inactive
same,outcome,[10],inactive
same,outcome,[11],inactive
same,outcome,[12],inactive
same,outcome,[13],inactive
same,outcome,[15],inactive
same,outcome,[16],inactive
same,outcome,[17],inactive
CC(C)NCC(O)c1ccc(O)c(O)c1 (centres undefined),outcome,[1],inactive
same,outcome,[19],inactive
same,outcome,[2],inactive
same,outcome,[3],inactive
same,outcome,[4],inactive
same,outcome,[5],inactive
same,outcome,[6],inactive
same,outcome,[7],inactive
same,outcome,[8],inactive
same,outcome,[9],inactive
same,outcome,[10],inactive
same,outcome,[11],inactive
same,outcome,[12],inactive
same,outcome,[13],inactive
same,outcome,[14],inactive
same,outcome,[15],inactive
same,outcome,[16],inactive
same,outcome,[17],inactive
N[C@@H](Cc1c[nH]c2ccccc12)C(=O)O,outcome,[1],inactive
same,outcome,[19],inactive
same,outcome,[2],inactive
same,outcome,[3],inactive
same,outcome,[4],inactive
same,outcome,[5],inactive
same,outcome,[6],inactive
same,outcome,[7],inactive
same,outcome,[8],inactive
same,outcome,[9],inactive
same,outcome,[10],inactive
same,outcome,[11],inactive
same,outcome,[12],inactive
same,outcome,[13],inactive
same,outcome,[15],inactive
same,outcome,[16],inactive
same,outcome,[17],inactive
COc1ccc(C(=O)Nc2nc3ccccc3c(NCc3ccccc3)c2C#N)cc1,outcome,[1],inactive
same,AC50,[2],7.48 µM (active)
same,AC50,[3],39 µM (active)
same,outcome,[4],inactive
same,outcome,[5],inactive
same,outcome,[6],inactive
same,outcome,[18],inactive
same,outcome,[7],inactive
same,outcome,[8],inactive
same,outcome,[9],inactive
same,outcome,[10],inactive
same,outcome,[11],inactive
same,outcome,[12],inactive
same,outcome,[13],inactive
same,outcome,[14],inactive
same,outcome,[15],inactive
same,outcome,[16],inactive
same,outcome,[17],inactive
